Data from PubChem BioAssay AID760 (NMMLSC, 2007).
The campaign covered roughly 190,000 compounds. About 360 (0.19%) were called active. Inconclusive results (about 2%) are left out.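 How the source made its calls: active means GTP binding activity at least 20 points away from 100%, either lowered or raised; inconclusive means signal likely due to the compound's own green fluorescence; inactive means the rest.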 Many of the other results were omitted from the sample, so actives are more common in it than they were.

These compounds were tested against Ras-related protein Rab-2A (Canis lupus familiaris) (UniProt P61105) (assay: Rab2 wt fluorescent GTP binding changes, either direction – biochemical, dog, bead-based flow cytometry, multiplex, primary screen (AID 760;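 further: 0% = beads with excess unlabeled GTP and 100% = no-compound control corrected for plate trend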)). Settings: GST-Rab2 wt beads, Bodipy-GTP binding, at 10 µM.

SMILES	GTP binding activity
CCCCC(NC(=O)c1cccc(Br)c1)C(=O)O (centres undefined)	93% (inactive)
COC(=O)c1ccc(/C=N/N2C(C)CCCC2C)cc1 (centres undefined)	100% (inactive)
Cn1nnnc1SCC(=O)Nc1nc2ccccc2s1	97% (inactive)
CSCC(=O)N1CCCC(C(=O)c2cc(F)ccc2F)C1 (centres undefined)	97% (inactive)
Cc1c(Br)ccc(NC(=O)COc2ccccc2C(N)=O)c1C	102% (inactive)
COc1ccc(/C=C/C2=CC(C)(C)NC(=S)N2)c(OC)c1	96% (inactive)
N=C1C(c2nc3ccccc3[nH]2)=C(O)CN1NC(=O)c1c[nH]c2ccccc12	96% (inactive)
COCCNc1nc2nonc2nc1N(C)Cc1ccc(C)cc1	95% (inactive)
Cc1ccc(CSCC(N)C(=O)O)cc1 (centres undefined)	97% (inactive)
O=S(=O)(NCc1ccccc1)c1ccc(S(=O)(=O)N2CCCC2)cc1	100% (inactive)
O=C(CCc1ccccc1)NCCc1cccs1	100% (inactive)
CCc1ccccc1NC(=O)CSc1nnc(-c2ccncc2)o1	99% (inactive)
Cc1cc(C2=NNC(=Nc3ccc(S(=O)(=O)N4CCOCC4)cc3)SC2)c(C)n1CC1CCCO1 (centres undefined)	101% (inactive)
Fc1ccccc1Cc1ccc(Cl)nn1	96% (inactive)
CN(CCC1CCOCC1)Cc1cn[nH]c1-c1ccc(-c2ccccc2)cc1	96% (inactive)
Cc1cccc(CN2CCN(Cc3cnn(-c4ccccc4F)c3)CC2CCO)n1 (centres undefined)	99% (inactive)
COc1ccc(S(=O)(=O)N(C)C)cc1NC(=O)CSc1ncccn1	97% (inactive)
O=c1c(-c2ccccc2)cnc2n1CCS2	96% (inactive)
COc1ccc(C(=O)OCC(=O)NCC2CCCO2)cc1[N+](=O)[O-] (centres undefined)	93% (inactive)
CCC(O)C1CCN(Cc2cn(-c3ccc(OC)cc3)nc2-c2cccc(F)c2)CC1 (centres undefined)	102% (inactive)
O=C(CCN1C(=O)c2ccccc2C1=O)NCCCn1ccnc1	101% (inactive)
O=C(Cc1csc(Nc2nc(=S)[nH]c3ccccc23)n1)NCCCN1CCN(c2cccc(Cl)c2)CC1	78% (active)
COc1ccc(/C=N/NC(=O)C(C)N(c2ccc(OC)cc2)S(C)(=O)=O)cc1 (centres undefined)	96% (inactive)
S=c1[nH]nc(Nc2ccccc2)s1	92% (inactive)
Cc1ccc(NC(=O)c2ccccn2)cc1S(=O)(=O)N1CCOCC1	99% (inactive)

SMILES	GTP binding activity
O=C(/C=C/c1ccc(N2CCOCC2)cc1)c1ccccc1	97% (inactive)
COC(=O)c1sc2[nH]c(=S)n(N)c(=O)c2c1C	100% (inactive)
Cc1ccnc(NS(=O)(=O)c2ccc(NC(=O)c3ccc(S(=O)(=O)N(C)C)cc3)cc2)n1	98% (inactive)
C/C(=N\NC(=O)OC(C)(C)C)c1ccc[nH]1	98% (inactive)
CN(C)CC(C)(C)CNC(=O)c1cc(Br)cc(Br)c1O	95% (inactive)
CCC1(CC)NC(=O)N(Cc2nc3ccccc3s2)C1=O	98% (inactive)
COC(=O)c1cc(NC(=O)c2cccnc2)ccc1N1CCOCC1	96% (inactive)
Cc1cc(NC(=O)CSc2nc3c(cc2C#N)CCCCC3)no1	94% (inactive)
Cc1ccccc1CC1(CO)CCCN(Cc2ccc3c(c2)OCCO3)C1 (centres undefined)	99% (inactive)
CC(C)NC(=O)NC(=O)CSc1nnc(-c2ccccc2F)n1N	97% (inactive)
Cc1ccc(NC(=O)c2ccc(S(=O)(=O)NCC3CCCO3)cc2)cc1C (centres undefined)	97% (inactive)
COc1ccc(CC(=O)N[C@@H](CCSC)c2nc3ccccc3[nH]2)cc1	99% (inactive)
COC(=O)c1cc2n(n1)CCCNC2=O	100% (inactive)
CCOC(=O)C1(Cc2ccc(Cl)cc2)CCN(C(=O)C2=NNC(=O)CC2)CC1	101% (inactive)
Cc1cccc(NC(=O)CSc2nc3[nH]ncc3c(=O)[nH]2)c1	94% (inactive)
O=C(O)CCc1nc2cc(Cl)ccc2n(Cc2ccccc2)c1=O	98% (inactive)
CN1C(=O)/C(=C/C=C2\SCCN2C)OC1=S	98% (inactive)
COC(=O)c1ccc(NC(=S)NN2CCOCC2)cc1	99% (inactive)
Cc1ccc(NC(=O)Nc2cccc(C(F)(F)F)c2)nc1	103% (inactive)
Cc1ccc(C(=O)NN(CCC#N)C2=NS(=O)(=O)c3ccccc32)cc1	95% (inactive)
O=C(CSc1ccc([N+](=O)[O-])cn1)Nc1ccc(N2CCOCC2)c(Cl)c1	96% (inactive)
Cc1noc(C)c1S(=O)(=O)Nc1ccc(C(=O)N2CCN(c3ccc(F)cc3)CC2)cc1	96% (inactive)
CC1COc2ccccc2N1C(=O)c1cccnc1Cl (centres undefined)	99% (inactive)
Cc1ccnc2nc(C(=O)OCC(=O)N(CC(C)C)CC(C)C)nn12	97% (inactive)
Cc1ccc(SC(CC(=O)c2ccc(C(C)(C)C)cc2)C(=O)O)cc1 (centres undefined)	78% (active)

SMILES	GTP binding activity
CCOC(=O)c1ccc(N/C(=N/S(=O)(=O)c2ccccc2)c2ccccc2)cc1	95% (inactive)
CCOC(=O)c1sc(NC(=O)CSc2nc(O)c(Cc3ccccc3)c(=O)[nH]2)nc1C	93% (inactive)
O=C(COC(=O)CNC(=O)c1ccccc1F)NCC(F)(F)F	101% (inactive)
Cc1ccnc(NC(=O)CCCOc2ccccc2)c1	97% (inactive)
O=C(OCC1O[C@@H](OC(=O)c2cc(O)c(O)c(O)c2)[C@@H](OC(=O)c2cc(O)c(O)c(O)c2)[C@@H](OC(=O)c2cc(O)c(O)c(O)c2)[C@@H]1OC(=O)c1cc(O)c(O)c(O)c1)c1cc(O)c(O)c(O)c1 (some centres undefined)	79% (active)
Cc1ccc(C(=O)CS(C)(=O)=O)cc1	104% (inactive)
CSCCNCc1cn(-c2ccc(F)cc2F)nc1-c1ccccc1C	100% (inactive)
O=S(=O)(Nc1cc(S(=O)(=O)N2CCOCC2)ccc1N1CCCC1)c1cccs1	98% (inactive)
CCOC(=O)c1sc(NC(=O)c2cc(S(=O)(=O)N3CCOCC3)ccc2C)nc1C	98% (inactive)
COc1ccc(NC(=O)c2cc3nc(-c4ccccc4)cc(C)n3n2)cc1OC	84% (inactive)
O=C(NCC1CCCO1)C1CCN(C2CCN(C(=O)C3CCCCC3)CC2)CC1 (centres undefined)	98% (inactive)
Cc1cc(C(=O)N/N=C/c2ccccc2[N+](=O)[O-])c(C)o1	95% (inactive)
C=CCN(CC=C)S(=O)(=O)c1ccc(C(=O)Nc2nc3c(s2)CCc2ccccc2-3)cc1	39% (active)
Cc1nn(CC(=O)Nc2ccc(C#N)cc2)c(C)c1[N+](=O)[O-]	99% (inactive)
CC(NC(=O)C(=O)N/N=C/c1ccc(Cl)cc1)c1ccccc1 (centres undefined)	98% (inactive)
Cc1ccc(-c2nn(-c3cccc(F)c3)cc2CNCCc2ccncc2)o1	101% (inactive)
Cc1cc(OCC(=O)NC2CCN(C)CC2)ccc1[N+](=O)[O-]	98% (inactive)
O=C(Nc1ccc(F)cc1)C1CCN(C(=O)c2ccc([N+](=O)[O-])cc2)CC1	97% (inactive)
CCOc1ccc(N2C(=O)CN(c3cccc4ccccc34)C2=S)cc1	99% (inactive)
COc1ccc(CN2CCC(c3nc4ccc(Cl)cc4[nH]3)CC2)cc1	96% (inactive)
COc1ccc(NC(=S)NCCN2CCC(C)CC2)cc1	100% (inactive)
O=C(O)/C=C/c1cn(Cc2ccccc2)nc1-c1cccs1	127% [activator] (active)
COc1ccc(S(=O)(=O)NCC2CCCN(C(=O)c3occc3C)C2)cc1 (centres undefined)	97% (inactive)
O=C(COc1cccc2ccccc12)Nc1cc(S(=O)(=O)N2CCOCC2)ccc1N1CCOCC1	98% (inactive)
CCN(C(=O)COC(=O)c1cc(S(=O)(=O)N2CCc3ccccc32)ccc1OC)C1CCS(=O)(=O)C1 (centres undefined)	96% (inactive)

SMILES	GTP binding activity
COc1ccc(N(CC(=O)NC2CCCC2)C(=O)CS(=O)CC(=O)Nc2ccc3c(c2)OCO3)cc1 (centres undefined)	95% (inactive)
COC(=O)c1ccc(CN2CCN(CCCc3ccccc3)C(CCO)C2)cc1 (centres undefined)	97% (inactive)
O=C1c2cccc3c([N+](=O)[O-])ccc(c23)C(=O)N1CC1CCCO1 (centres undefined)	95% (inactive)
CCOc1ccc(C(C)=O)cc1CSc1nnc(-c2ccncc2)n1CCOC	99% (inactive)
COc1cccc2c1OCC(CN1CCN(C3CCCCC3)C(CCO)C1)=C2 (centres undefined)	100% (inactive)
Cn1nc(-c2ccccc2)c(CO)c1Sc1ccccc1	93% (inactive)
Nc1c(C(=O)O)cnn1-c1ccccc1	96% (inactive)
N/C(=N\OC(=O)COc1ccc([N+](=O)[O-])cc1)c1ccc(Br)cc1	98% (inactive)
Cc1cc(C)n(-c2ccc3nncn3n2)n1	102% (inactive)
Cc1nc(N2CCOCC2)sc1C(=O)NN	100% (inactive)
CCO/C=C1\C(=O)N(c2ccc(OCC)cc2)C(=O)c2ccccc21	93% (inactive)
C=CCC(C(=O)c1ccccc1)[N+](C)(C)CC=C (centres undefined)	96% (inactive)
CC1CCCCC1NC(=O)CO/N=C/c1ccc(OC(F)F)cc1 (centres undefined)	97% (inactive)
CCN(CC)c1ccc(C(=O)c2cnc(/N=C/N(C)C)s2)cc1	95% (inactive)
CCCCOc1ccc(N(CC(=O)NC(C)C)C(=O)CCC(=O)Nc2ccccn2)cc1	97% (inactive)
CNC(=S)N1CCC(NC(=O)C(Cc2ccc(F)cc2)NC(C)=O)CC1 (centres undefined)	99% (inactive)
CC(=O)Nc1ccc(OCCC[n+]2cccc(C(=O)[O-])c2)cc1	97% (inactive)
Cc1ccc(CNC(=O)CCNS(=O)(=O)c2ccc(Br)s2)cc1	99% (inactive)
O=C(Cn1nnc2ccccc2c1=O)NCc1ccc(Cl)cc1	100% (inactive)
CSc1ccc(CNCCN2CCOCC2)cc1	96% (inactive)
S=C(NCc1ccc2c(c1)OCO2)NCc1ccco1	101% (inactive)
Cc1ccccc1NCC(=O)N/N=C\c1ccc([N+](=O)[O-])s1	98% (inactive)
CC1(C)CC(=O)c2ccc(O)cc2O1	97% (inactive)
NC(=O)COC(=O)c1sc2cc(F)ccc2c1Cl	94% (inactive)
